Measurements taken from PubChem BioAssay (Tox21).
Values joined by “and” are separate entries in the source; they are usually repeats but may differ in a detail not shown here. Identical values can stand only once. Inconclusive results are not listed. A structure can be active in one record and inactive in another. Active and inactive are the calls of the source. Calls come from the whole dose curve; as a rule, active = well fitted cell-killing curve with a large enough effect in the repeat runs; inconclusive = weak or mixed curves, or effect the other way; inactive = no such curve, though single readings can be large or run the other way.

Test: qHTS assay for identifying genotoxic compounds that show differential cytotoxicity against isogenic chicken DT40 cell lines with known DNA damage response pathways - Rev3 mutant cell line (AID 743014); note: nearly all actives have a fitted effect of over 55% in size
Conditions: chicken DT40 Rev3-/- viability, CellTiter-Glo, 40 h; series mostly up to 68.4 µM; activity, negative = cytotoxicity: at the top concentration
Description: National Center for Advancing Translational Sciences [NCATS]
NIH Chemical Genomics Center [NCGC]
U.S. Environmental Protection Agency [EPA]
National Institutes of Environmental Health Sciences [NIEHS]
National Toxicology Program [NTP]
U.S. Food and Drug Administration [FDA]
DNA repair pathways play a critical role in cellular homeostasis by repairing DNA damage induced by endogenous processes and xenobiotics. Isogenic chicken DT40 cell lines deficient in different DNA repair pathways can be used to identify genotoxic compounds and aid in characterizing the nature of the DNA damage induced. Two DNA repair-deficient cell lines with disrupted genes, Rad54/Ku70 or Rev3, were used to screen the Tox21 10K compound library. Possible genotoxicity was based on the presence of a significant increase in cytotoxicity in one or more of the DNA repair-deficient cell lines compared to that observed in the parental DNA repair-proficient cell line. CellTiter Glo viability assay (Promega, Madison, WI) was used to measure cell viability in these cells after compound treatment. This assay includes the data from the Rev3 mutant cell line.
Tox21 Assay Protocol Summary:
300 DT40 mutant cells in 5 uL/well were dispensed into white, solid-bottom 1536-well plates using a Multidrop Combi (ThermoFisher Scientific, Waltham, MA) dispenser. After the assay plates were incubated at 37 C/5% CO2 for approximately 0.5 hour, 23 nL of compounds dissolved in DMSO, positive controls or DMSO only was transferred into the assay plate by a pintool work station (Kalypsys, San Diego, CA). The assay plates were incubated at 37 C/5% CO2 for 40 hours. After 5 uL per well of CellTiter-Glo reagent was added into each well of the assay plates, the plates were incubated for 30 min at room temperature and the luminescence intensity of the plates was measured using a ViewLux (PerkinElmer, Shelton, CT) plate reader.
% is set by controls: 0 for no effect and ±100 for the full control effect; potency is the fitted concentration of half-maximal effect.

Structure (SMILES)	Potency	activity, negative = cytotoxicity
CCOC(=O)C(C#N)=C(c1ccccc1)c1ccccc1	26.6 µM (active) and 15.4 µM (active)	
Nc1ncnc2nc[nH]c12		18% (inactive)
CC(C)OC(=O)C(C)(C)Oc1ccc(C(=O)c2ccc(Cl)cc2)cc1	24.3 µM (active)	
NC=O	inactive	
CCCCC(CC)COC(=O)c1ccc(N(C)C)cc1 (stereo not given)	inactive and 54.5 µM (active)	
CCC(C)c1ccccc1O (stereo not given)	inactive	
NNc1ccc(C(=O)O)cc1	inactive	
O=CCc1ccccc1		0.606% (inactive)
O=C1c2cccc(O)c2C(=O)c2c(O)cccc21	inactive	
CC(=O)c1ccccn1	inactive	
CC(=O)O[C@]1(C(C)=O)CC[C@H]2[C@@H]3C=C(Cl)C4=CC(=O)[C@@H]5C[C@@H]5[C@]4(C)[C@H]3CC[C@@]21C	21.1 µM (active) and 4.85 µM (active) and 15.4 µM (active)	
C[C@]12CC[C@H]3[C@@H](CCC4=CC(=O)CC[C@@]43C)[C@@H]1CC[C@@H]2C(=O)CO	9.69 µM (active)	
O=C(/C=C/C=C/c1ccc2c(c1)OCO2)N1CCCCC1	61.3 µM (active)	
CCCCC/C=C/C=C/C=O	inactive and 21.7 µM (active)	
CC(=O)CC/C=C(\C)CCC=C(C)C		2.34% [at 95 µM] (inactive)
O=P(O)(O)O	inactive	
c1ccc2sc(SSN3CCOCC3)nc2c1	9.67 µM (active) and 2.73 µM (active)	
CC(C)Oc1ccc2c(=O)c(-c3ccccc3)coc2c1	4.22 µM (active)	
CC(C)(C)NC(=O)[C@H]1CC[C@H]2[C@@H]3CC[C@H]4NC(=O)C=C[C@]4(C)[C@H]3CC[C@]12C	inactive and 60.4 µM (active) and 27.3 µM (active)	
COC(C)COC(C)COC(C)CO (stereo not given)	inactive	

Structure (SMILES)	Potency	activity, negative = cytotoxicity
O=Cc1ccccc1O		6.01% (inactive)
OC[C@H]1O[C@@H]2O[C@H]3[C@H](O)[C@@H](O)[C@@H](O[C@H]4[C@H](O)[C@@H](O)[C@@H](O[C@H]5[C@H](O)[C@@H](O)[C@@H](O[C@H]6[C@H](O)[C@@H](O)[C@@H](O[C@H]7[C@H](O)[C@@H](O)[C@@H](O[C@H]8[C@H](O)[C@@H](O)[C@@H](O[C@H]1[C@H](O)[C@H]2O)O[C@@H]8CO)O[C@@H]7CO)O[C@@H]6CO)O[C@@H]5CO)O[C@@H]4CO)O[C@@H]3CO	inactive	
CCC(C)OC(=O)c1ccc(O)cc1 (stereo not given)		-28.8% (inactive)
O=C=Nc1ccc(Cc2ccc(N=C=O)cc2)cc1	10.7 µM (active) and inactive	
COC(=O)Nc1nc2ccc(S(=O)c3ccccc3)cc2[nH]1 (stereo not given)	11.9 µM (active) and 6.11 µM (active)	
CCOCCOCCO	inactive	
c1cc(-c2ccncc2)ccn1	inactive	
Nc1ccc(Nc2ccccc2)cc1	67.8 µM (active) and 54.5 µM (active) and 34.4 µM (active)	
C#C[C@]1(O)CC[C@H]2[C@@H]3CCc4cc(OC)ccc4[C@H]3CC[C@@]21C	5.96 µM (active) and 4.86 µM (active)	
CN(C)CCN(Cc1cccs1)c1ccccn1		-7.86% (inactive)
Cc1cccc([N+](=O)[O-])c1C	inactive	
CC1=CC2C3CC(C=C3C)C2C1 (stereo not given)	inactive and 54.5 µM (active)	
COc1ccccc1/C=C/C=O	62.8 µM (active)	
COC(=O)CCC(=O)OC		3.66% [at 95 µM] (inactive)
CC(C)=CCCC(C)CCO (stereo not given)	inactive and 30.6 µM (active)	
O=C(c1ccccc1)c1ccccc1O	inactive	
Clc1nc(Cl)c(Cl)c(Cl)c1Cl	inactive	
CC1=CCC(C(C)(C)O)CC1 (stereo not given)	inactive	
Brc1cc(Oc2cc(Br)c(Br)c(Br)c2Br)c(Br)c(Br)c1Br	inactive	
Oc1ccc(O)cc1	18.8 µM (active) and 24.2 µM (active) and 48.6 µM (active)	
